The record followed here is PubChem BioAssay (NCI).

Molecules are shown by their SMILES. The panel holds about 83,000 compounds, 20% with a hit somewhere; the sample as a whole holds those more often.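 Note: values are percent growth. 100 is the growth of untreated cells, values between 100 and 0 indicate rising inhibition; between -100 and 0 indicates cell death.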 A number with no mark means an inactive call. The source made the active and inactive calls. The calls were made as follows: active = growth percent below 10; inactive = the rest.

Common to all, as to assay: NCI-60 one-dose screen, 48 h (100 = growth as untreated, 0 = no growth, -100 = all killed)
Holding throughout (details): 10 µM unless noted

Assay [1] relates to NCI-H23 lung.
The test system of assay [2] is NCI-H226 lung.
Assay [3] deals with NCI-H322M lung.
Assay [4] has as its system HOP-62 NSCLC.
Assay [5] relates to NCI-H460 lung.
Assay [6] relates to HOP-92 NSCLC.
The subject of assay [7] is NCI-H522 lung.
In assay [8] the test system is A549/ATCC NSCLC.
For assay [9], the system named is 786-0 renal.
Assay [10] concerns COLO 205 colon.
In assay [11] the test system is DU-145 prostate.
For assay [12], the system named is K-562 leukemia.
Assay [13] has as its system MALME-3M melanoma.
The subject of assay [14] is MDA-MB-231 breast.
For assay [15], the system named is RXF 393 renal.
Assay [16] has as its system SF-268 CNS.
Assay [17] has as its system SF-295 CNS.
Assay [18] has as its system SF-539 CNS.
The test system of assay [19] is UACC-257 melanoma.
In assay [20] the test system is M14 melanoma.

For the compound `COc1cc(-c2csc(NC(=O)Nc3ccc(C(F)(F)F)cc3)n2)cc(OC)c1OC`, the growth in [1] was 2.62% (active); in assay [2], 0.0527% (active); in assay [3], 33.5%; in assay [4] it was 9.05% (active); in assay [5], 4.98% (active); in assay [6], -24.5% (active). Besides, the growth in [7] was -25% (active); in assay [8], 5.16% (active); in assay [9] it was -10% (active); in [10], -44.4% (active); in assay [11], 20.8%; in [12], 7.21% (active). Further, the growth in assay [13] was -12.1% (active); in [14], -14.3% (active); in assay [15], -4.21% (active); in assay [16], 29.1%; in [17], -12.4% (active); in [18] it was 16%. For the same compound, the growth in [19] was -18.1% (active); in assay [20] it was 5.54% (active).

For the compound `NC(=O)CN1C(=O)c2ccccc2C1=O`, the growth is 98.8% in assay [1]; 101% in assay [2]; 99.1% in assay [3]; 101% in assay [4]; 106% in assay [5]; 96.7% in [6]. Also, the growth was 88.3% in assay [7]; 103% in assay [8]; 102% in assay [9]; 110% in assay [10]; 101% in assay [11]; 96% in [12]. Moreover, the growth is 97.5% in [13]; 101% in assay [14]; 114% in assay [15]; 97.3% in [16]; 95.3% in assay [17]; 106% in assay [18]. The figures for the growth in assay [19] and in [20] were 106% and 102%, respectively.

On to `CC(=O)c1cc2c(N)c(C(=O)Nc3ccccn3)sc2nc1C`, for which the growth in [1] is 87.3%; in [2], 86.8%; in assay [3] it was 73.6%; in assay [4] it was 88.3%; in [5], 45.6%; in [6], 75.2%. Also, the growth is 77% in assay [7]; 48.7% in [8]; 88.2% in assay [9]; 40.6% in [10]; 90.8% in [11]; 97.6% in assay [12]. Moreover, the growth is 90.1% in assay [13]; 87.1% in assay [14]; 86.4% in [15]; 93% in assay [16]; 71.6% in [17]; 84.9% in assay [18]. Also, the growth was 86.4% in [19] and 54.9% in [20].

Turning to `c1cc(CNC23CC4CC(CC(C4)C2)C3)cc(C[N+](Cc2cccc(CNC34CC5CC(CC(C5)C3)C4)c2)(Cc2cccc(CNC34CC5CC(CC(C5)C3)C4)c2)Cc2cccc(CNC34CC5CC(CC(C5)C3)C4)c2)c1` (stereo not given), the growth is 42.1% [42 µM] in assay [1]; 33.5% [42 µM] in assay [2]; 37.1% [42 µM] in [3]; 33.1% [42 µM] in [4]; 3.83% [42 µM] (active) in assay [5]; 32.8% [42 µM] in [6]. Further, the growth in assay [7] is -56.4% [42 µM] (active); in assay [8] it was 16.2% [42 µM]; in [9], 18.3% [42 µM]; in assay [10], -40.9% [42 µM] (active); in assay [11], -4.07% [42 µM] (active); in assay [12] it was 4.99% [42 µM] (active). In addition, the growth is 6.44% [42 µM] (active) in assay [13]; 16.7% [42 µM] in assay [14]; 4.56% [42 µM] (active) in assay [15]; 26.9% [42 µM] in assay [16]; 54.4% [42 µM] in [17]; 16.9% [42 µM] in [18]. The growth was 41.5% [42 µM] in assay [19] and 24.3% [42 µM] in [20].

For the compound `N#Cc1c(-c2ccc(F)cc2)nc(N=Nc2c(O)[nH]c3ccccc23)nc1N1CCOCC1`, the growth in [1] is 70.3%; in assay [2], 57.7%; in [3], 61.4%; in [4], 72%; in assay [5], 30.9%; in [6], 17.3%. Moreover, the growth in [7] was 78.6%; in assay [8] it was 23.4%; in assay [9], 59.4%; in [10], 77.9%; in [11], 69.1%; in assay [12] it was 91.8%. In addition, the growth in [13] was 63.7%; in assay [14], 66%; in assay [15] it was 62.8%; in assay [16], 77.3%; in [17], 70.2%; in assay [18], 85.5%. Further, the growth in [19] was 77.8%; in assay [20], 72.3%.

Consider `COc1cc2nc3c(=O)n(CCN(C)C)cnn3c(=O)c2cc1OC`, for which the growth in assay [1] is 95.9%; in assay [2], 103%; in [3], 95.2%; in assay [4] it was 101%; in assay [5], 105%; in [6], 100%. The growth in assay [7] was 89%; in assay [8], 105%; in assay [9], 105%; in assay [10], 102%; in assay [11], 108%; in assay [12], 125%. Besides, the growth is 99.4% in assay [13]; 116% in assay [14]; 108% in assay [15]; 101% in [16]; 99.5% in assay [17]; 97.7% in assay [18]. Moreover, the growth was 107% in assay [19] and 95.5% in [20].

With `OCCNc1nc(NCCO)nc(Nc2ccc(C3=NN(c4cc(Cl)cc(Cl)c4)C(c4ccc(C(F)(F)F)cc4)C3)cc2)n1` (stereo not given), the growth in assay [1] was 56.6%; in [2] it was 80.2%; in assay [3] it was 49.1%; in assay [4], 32.5%; in assay [5], 14.8%; in [6] it was 65.8%. Moreover, the growth was 61.2% in assay [7]; 32.9% in assay [8]; 2.27% (active) in [9]; 25.3% in [10]; 22.2% in assay [11]; 10.7% in [12]. Besides, the growth in [13] was 29.4%; in [14], 42.3%; in assay [15] it was -27.2% (active); in assay [16], 41.7%; in [17], -15.5% (active); in [18] it was 24.3%. The growth in assay [19] was 59.4%; in [20], 36.1%.
